Records with an inconclusive call do not appear. A number with no mark means an inactive call. Active and inactive are the calls of the source. Calls follow the shape of the dose curve; as a rule, active = well fitted cell-killing curve with a large enough effect in the repeat runs; inconclusive = weak or mixed curves, or effect the other way; inactive = no such curve, though single readings can be large or run the other way.
% is scaled to controls: 0 for no effect and ±100 for the full control effect.

The assay is described as follows: qHTS assay to identify small molecule antagonists of the peroxisome proliferator-activated receptor gamma (PPARg) signaling pathway - cell viability counter screen (AID 743194). Also: nearly all actives have a fitted effect of over 55% in size. Particulars: PPARg-bla HEK293H viability, CellTiter-Glo luminescence, 17 h; series mostly up to 62.6 µM; activity change, negative = cytotoxicity: at the top concentration. From the text:
U.S. Tox21 Program National Center for Advancing Translational Sciences [NCATS] NIH Chemical Genomics Center [NCGC] U.S. Environmental Protection Agency [EPA] National Institutes of Environmental Health Sciences [NIEHS] National Toxicology Program [NTP] U.S. Food and Drug Administration [FDA] Tox21 Assay Overview: The peroxisome proliferator-activated receptors (PPARs) are lipid-activated transcription factors of the nuclear receptor superfamily with three distinct subtypes namely PPAR alpha, PPAR delta (also called PPAR beta) and PPAR gamma (PPARg). All these subtypes heterodimerize with Retinoid X receptor (RXR) and these heterodimers regulate transcription of various genes. PPAR-gamma receptor (glitazone receptor) is involved in the regulation of glucose and lipid metabolism. To identify the compounds that activate PPAR-gamma signaling, GeneBLAzer PPAR gamma UAS-bla HEK293H cell line (Invitrogen, Carlsbad, CA, USA) containing a beta-lactamase reporter gene under the control of an Upstream Activator Sequence (UAS) was used to screen the Tox21 compound library. The cytotoxicity of the Tox21 compound library against the PPARg-bla cell line was tested in parallel by measuring the cell viability using CellTiter-Glo assay in the same wells.
Tox21 Assay Protocol Summary: PPARg-bla cells were dispensed at 3000 cells/5uL/well in 1536-well black wall/clear bottom plates using a Multidrop Combi (Thermo Fisher Scientific, Waltham, MA) dispenser. After the assay plates were incubated at 37 C and 5% CO2 for 5 h, 23 nL of compounds dissolved in DMSO, positive controls or DMSO only was transferred to the assay plate by a Pintool station (Kalypsys, San Diego, CA), followed by addition of 1ul Rosiglitazone (50 nM, final concentration in the wells). The assay plates were incubated at 37 C for 17 h, and then 1 uL of LiveBLAzerTM B/G FRET substrate was added using a Bioraptr Flying Reagent Dispenser (FRD) workstation (Beckman Coulter, Indianapolis, IN, USA). The assay plates were incubated at room temperature for 1 h and fluorescence intensity was measured by an Envision plate reader (PerkinElmer, Shelton, CT). For cell viability readout that measures cytotoxicity, 4 ul/well of CellTiter-Glo reagent was added into the assay plates using a Flying Reagent Dispenser. After 30 min incubation at room temperature, the luminescence intensity in the plates was measured using a ViewLux plate reader (PerkinElmer).
For orientation: Quantitative high-throughput screening tests each substance at several concentrations.
Regarding `Sc1ccccc1`, the molecule was classed as inactive.
As to `O=P1(NCCCl)OCCCN1CCCl` (stereo not given), the molecule was classed as inactive.
Take `c1ccc2c(c1)CCCC2`: the molecule was called inactive.
As for `COC(=O)Nc1cccc(OC(=O)Nc2cccc(C)c2)c1`, the call was inactive.
For `O=C(O)C(Br)Br`, the molecule was classed as inactive.
Regarding `O=C(O)C1C(C(=O)O)C2(Cl)C(Cl)=C(Cl)C1(Cl)C2(Cl)Cl` (stereo not given), the molecule was called inactive.
Take `O=C(O)Cc1ccccc1`: the outcome was inactive.
Regarding `CC12CC1(C)C(=O)N(c1cc(Cl)cc(Cl)c1)C2=O` (stereo not given), the result was inactive.
`COS(=O)(=O)OC`: the molecule was classed as inactive.
Take `FC(F)(F)c1ccc(Cl)cc1`: the “activity change, negative = cytotoxicity” value was 10.5%.
On to `C[C@]12CC[C@H](O)CC1=CC[C@@H]1[C@@H]2CC[C@]2(C)C(=O)CC[C@@H]12`, for which the result was inactive.
Consider `CN(C)C(=O)Nc1cccc(C(F)(F)F)c1`, for which the molecule was called inactive.
Take `CNC(=O)O/N=C/C(C)(C)S(C)=O` (stereo not given): the result was inactive.
Regarding `OCCCCO`, the outcome was inactive.
Take `Cc1ccc(N=C=O)cc1N=C=O`: the molecule was classed as inactive.
With `Cc1cccc(C)c1NC(=O)CN1CCCC1=O`, the “activity change, negative = cytotoxicity” value was 1.09% [at 62.6 µM].
Turning to `Cl[C@H]1OCCO[C@@H]1Cl`, the call was inactive.
In the case of `Nc1nc(N)nc(NC2CC2)n1`, the outcome was inactive.
Take `N#CN=C(N)N`: the molecule was classed as inactive.
The same measure, in the same setting: the value for `COc1cc(-c2ccc(N)c(OC)c2)ccc1N` was “inactive”; that for `CN1C(=O)CCS(=O)(=O)C1c1ccc(Cl)cc1` (stereo not given) was “inactive”; that for `Cc1cccc(N)c1C` was “inactive”.
For `CCSC(=O)N1CCCCCC1`, the “activity change, negative = cytotoxicity” value was 21.2%.
With `CCOC(=O)CC(SP(=O)(OC)OC)C(=O)OCC` (stereo not given), the call was inactive.
As for `C=C(C)C(=O)OCC(CC)CCCC` (stereo not given), the “activity change, negative = cytotoxicity” value is 6.52% [at 81.1 µM, co-treated with 50 nM rosiglitazone].
`Cc1cc(Cl)ccc1OC(C)C(=O)O` (stereo not given): the molecule was classed as inactive.
The same measure, in the same setting: next, `Nc1ncc([N+](=O)[O-])s1`: “inactive”; `COC(C)(C)CCCC(C)C/C=C/C(C)=C/C(=O)OC(C)C` (stereo not given): “inactive”.
Turning to `CC[N+](=O)[O-]`, the molecule was called inactive.
On the same count and under the same terms, next, `CCNc1nc(Cl)nc(NC(C)C)n1`: “inactive”; `CCOP(=S)(OCC)Oc1cc(C)nc(C(C)C)n1`: “inactive”; `Oc1c(Br)cc(Br)cc1Br`: “inactive”.
`Cc1cccc(N)c1`: the molecule was classed as inactive.
On the same count and under the same terms, the value for `COP(=S)(OC)Oc1ccc(SC)c(C)c1` was “inactive”; that for `C=CCN=C=S` was “inactive”; that for `O=C(O)c1cc(Oc2ccc(C(F)(F)F)cc2Cl)ccc1[N+](=O)[O-]` was “inactive”.
Take `C[C@H]1C(=O)O[C@@H]2CCN3CC=C(COC(=O)[C@](C)(O)[C@]1(C)O)[C@H]23`: the call was inactive.
Turning to `OCc1ccco1`, the “activity change, negative = cytotoxicity” value was 20% [at 81.1 µM, co-treated with 50 nM rosiglitazone].
On to `Cc1ccc(N)cc1`, for which the result was inactive.
Consider `O=C/C=C/c1ccccc1`, for which the result was inactive.

(Values after PubChem BioAssay (Tox21).)
